High-throughput results (PubChem BioAssay)
HPGD block = qHTS Assay for Inhibitors of HPGD (15-Hydroxyprostaglandin Dehydrogenase); Potency, µM, inactives show at the highest dose activity change, negative = inhibition, most hits filed as inhibitors; 15-hydroxyprostaglandin dehydrogenase [NAD(+)] (Homo sapiens), P15428; purified HPGD, NADH fluorescence kinetic, PGE2 substrate; 4.3% of 150,000 active; active means well fitted inhibition curve with a large enough effect, not every such curve was filed as active; inconclusive means small, poorly fitted or top-dose-only effect, or another doubt; inactive means no such curve, though single readings can be large or run the other way
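20 nM HPGD preincubated 15 min at room temperature with compound in 50 mM Tris-HCl pH 8, 0.01% Tween 20. Started with 1 mM NAD+ and 30 uM prostaglandin E2; NADH fluorescence (360/450 nm) read 5 times over 30-s intervals, last minus first.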
LMNA splice mod = qHTS Assay for Modulators of Lamin A Splicing; 0.01% of 200,000 active; Potency, µM (highest dose often 46.1 µM), for inactives: at the top dose ratio change, negative = inhibition, actives largely listed as inhibitors; HeLa LMNA splicing GFP/RFP minigene ratio, 48 h; active means well fitted inhibition curve with a large enough effect in the signal ratio, with a control signal flat, not every such curve was filed as active; inconclusive means small, poorly fitted or top-dose-only effect, or effect the other way, or a change in a side signal; the % refers to the signal ratio
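S3 HeLa cells stably expressing lamin A-EGFP splicing minigene plus DsRed2, 600 cells/well, 48 h compound exposure at 37C. Laser-scanning cytometry; analysed as GFP (500-530 nm)/RFP (575-640 nm) total intensity ratio; 0.5% DMSO vehicle.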
Luc counter = Counterscreen for Luciferase (Kinase-Glo TM) Inhibition. AID 1379, 2008. Luciferin 4-monooxygenase (Photuris pensylvanica), Q27757. Kinase-Glo luciferase, ATP luminescence, 8 min. 0.28% of 200,000 active. Potency, µM (highest dose often 38.3 µM), without a hit: at the highest dose activity change, negative = inhibition, most hits filed as inhibitors; further: nearly all actives have a fitted effect of over 60% in size
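Kinase-Glo luciferase light output from ATP and luciferin was measured with 10 uM ATP, within the enzyme's linear range. Buffer: 50 mM imidazole pH 7.2, 50 mM KCl, 7 mM MgCl2, 0.01% Tween 20, 0.05% BSA; luminescence read after 8 min at ambient temperature.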
ALDH1A1 block = qHTS Assay for Inhibitors of Aldehyde Dehydrogenase 1 (ALDH1A1) | Purified ALDH1A1, NADH fluorescence, propionaldehyde substrate | Potency, µM (series often up to 75.3 µM), without a hit: at the top dose activity, negative = inhibition, most hits filed as inhibitors | 7.3% of 220,000 active; active means well fitted inhibition curve with a large enough effect, not every such curve was filed as active; inconclusive means small, poorly fitted or top-dose-only effect, or another doubt; inactive means no such curve, though single readings can be large or run the other way;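 further: plate controls were no enzyme wells and a reference inhibitor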
Target sequence (P00352 whole entry, looked up): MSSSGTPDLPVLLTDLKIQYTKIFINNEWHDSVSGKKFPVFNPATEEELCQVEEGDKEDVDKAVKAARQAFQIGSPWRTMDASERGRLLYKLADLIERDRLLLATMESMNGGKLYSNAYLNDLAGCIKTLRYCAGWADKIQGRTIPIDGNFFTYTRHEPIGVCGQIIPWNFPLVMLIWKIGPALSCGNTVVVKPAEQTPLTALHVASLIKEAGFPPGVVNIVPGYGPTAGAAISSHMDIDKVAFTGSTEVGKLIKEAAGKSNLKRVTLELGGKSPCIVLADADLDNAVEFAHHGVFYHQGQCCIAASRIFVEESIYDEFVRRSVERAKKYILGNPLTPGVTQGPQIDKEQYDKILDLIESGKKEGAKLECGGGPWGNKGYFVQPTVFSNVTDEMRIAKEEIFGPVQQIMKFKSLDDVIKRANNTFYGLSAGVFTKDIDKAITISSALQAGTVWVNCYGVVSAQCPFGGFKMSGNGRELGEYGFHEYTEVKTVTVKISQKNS
IMPase Li cell = qHTS Assay for Identifying the Cell-Membrane Permeable IMPase Inhibitors: Potentiation with Lithium. Potency, µM (highest dose often 59.4 µM), without a hit: at the top dose activity, negative = IMPase inhibition, hits mostly inhibitors. 0.35% of 210,000 active. CHO-M1 cells, IP1 TR-FRET (IP-One), carbachol + lithium;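 further: IP1 builds up when IMPase is blocked and the TR-FRET signal falls; plate controls were basal vehicle for no effect and high inhibitor control for full effect; nearly all actives have a fitted effect of over 50% in size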
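CHO cells stably expressing M1 receptor (2000/well, cultured 16–30 h) treated 30 min at 37C with compound plus low lithium. Cytosolic IP1 by TR-FRET (665/620 ratio and 620 channel) after 10 min lysis; AC50 by Hill fit.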
Active calls of the source: *; ? = inconclusive; . = not tested or not shown; [ ] = another dose, or the depositor's remark. In the library only some 9% were active in any assay of this set; here they are far more common. Unless noted, the call rests on the fitted dose curve; in most records, active means well fitted curve in the direction sought with a large enough effect; inconclusive means small, poorly fitted or top-dose-only effect, or another doubt; inactive means no such curve, though single readings can be large; an effect the other way counts as inactive or inconclusive. Unless noted, on the % scale 0 is the no-effect control and ±100 the full control effect; potency means the concentration at half of the fitted maximal effect.

SMILES | HPGD block | LMNA splice mod | Luc counter | ALDH1A1 block | IMPase Li cell
COC(=O)C1=C(C)N(C2CCCCC2)C(=O)/C1=C\c1cccs1 | . | . | -1% | 2% | 8%
COc1ccc(CN(CC2CCCO2)C(=O)c2cc3sccc3n2C)c(OC)c1 (stereo not given) | . | . | 2% | 11µM* | 30%
CCOc1cc(S(=O)(=O)n2ccnc2C(C)C)ccc1Cl | . | -12%[46 µM] | . | . | .
CC(C)c1ccc2c(c1)[C@H]1OCC[C@H]1[C@@H](c1cccs1)N2 | 7.9µM* | ? | -1% | 6% | 9%
COc1ccc(CNC(=S)N/N=C/c2ccc(O)c(OC)c2)cc1 | -15% | 2% | 2% | 1% | 6%
CC(=O)Nc1ccc(NC(=O)c2ccc(C3SCC(=O)N3CCc3ccccc3)cc2)cc1 (stereo not given) | -17% | ? | 0% | 25µM* | 7%
N#C/C(=C\c1ccc(N2CCOCC2)o1)C(=O)NCCc1ccccc1 | . | 8%[46 µM] | 4% | ? | 13%
CCn1c(N)c(C(=O)NCc2cccnc2)sc1=S | -6% | -1% | 3% | 1% | 1%[38.3 µM]
Oc1c(N=Nc2ccccn2)ccc2ccccc12 | -14% | ? | 11µM* | 0% | 22%[38.3 µM]
Cc1ccc(CNC(=O)c2cc(S(=O)(=O)N3CCCC(C)C3)cn2C)cc1 (stereo not given) | . | -5%[46 µM] | . | . | .
COC(=O)c1nnn(-c2ccsc2C(=O)OC)c1C(=O)OC | . | 9%[46 µM] | -1% | -2% | -12%
CCN(CC)S(=O)(=O)N1CCC(C(=O)NCCC2=CCCCC2)CC1 | . | . | -1% | 2.5µM* | -5%
S=C(c1ccc(-c2ccc(Cl)cc2)o1)N1CCCCC1 | -22% | -2% | -1% | ? | 22%[38.3 µM]
CNC1CCC(c2ccc(Cl)c(Cl)c2)c2ccccc21 (stereo not given) | 1% | . | -3% | -6% | .
COc1ccc(-c2ccc(C(c3c(C)[nH][nH]c3=O)c3c(C)[nH][nH]c3=O)o2)c([N+](=O)[O-])c1 | . | ? | -2% | 10µM* | 7%
O=C1CC(N2CCC(c3nc4ccccc4o3)CC2)C(=O)N1Cc1cccs1 (stereo not given) | 3% | -9% | 6% | ? | 17%[38.3 µM]
O=C(NCC1CCCO1)c1ccccc1-c1nc(-c2ccc(Cl)cc2)no1 (stereo not given) | 0% | -13% | 2% | -5% | -1%
Cn1sc(NC(=O)c2ccccc2Cl)nc1=O | 14µM* | 8% | -4% | 11µM* | -6%[38.3 µM]
COCCn1nnnc1C(c1cc2cc(C)ccc2[nH]c1=O)N1CCc2ccccc21 (stereo not given) | -22% | 9% | -2% | 3.2µM* | 9%[38.3 µM]
N#CC(=C(/N)Sc1ccccc1N)/C(C#N)=C(/N)Sc1ccccc1N | 28µM* | . | 1% | . | 18%
O=c1oc2ccccc2cc1O | 18µM* | . | -6% | 1% | 8%
C=CCn1c(COc2ccccc2F)nnc1SCC(=O)NC(=O)NCc1ccco1 | -7% | -3% | -1% | ? | -3%[38.3 µM]
COc1ccc(C(C)=O)cc1COC(=O)c1ccc(N)c([N+](=O)[O-])c1 | . | -9%[46 µM] | 2% | 10µM* | 11%
O=C(CSc1nnnn1-c1ccccc1)CC(=O)Nc1ccc(Cl)cc1 | -31% | ? | 0% | 2.2µM* | 15%[38.3 µM]
N#C/C(=C\c1cc(Cl)cc(Cl)c1)c1cccnc1 | . | . | . | -10% | 9%
SMILES | HPGD block | LMNA splice mod | Luc counter | ALDH1A1 block | IMPase Li cell
C[C@@H]1C[C@](C)(C(=O)c2ccco2)C=C1c1ccco1 | -8% | . | -1% | 14µM* | 0%
Cc1ccc(-c2nnn(CC(=O)N(C)C3CCCCC3)n2)o1 | . | ? | -2% | 1% | 4%
COc1cc(SC)ccc1C(=O)NCc1ccccc1 | 25µM* | -11% | -1% | ? | 11%
CCOC(=O)c1c(-c2ccccc2)nc2ccccn12 | -5% | 16% | -4% | 1% | 0%[38.3 µM]
CCCCN1CC(COc2ccccc2)OC1=O (stereo not given) | -10% | 11% | -6% | -4% | 11%[38.3 µM]
O=C(Nc1ccc(SC(F)F)cc1)c1ccc(F)cc1 | . | ? | -2% | -3% | 10%
COC(=O)CSc1nc2c(c(-c3ccc(O)cc3)c1C#N)CCCC2 | . | 7%[46 µM] | -3% | ? | -3%
O=C(CN1C(=O)C2CC=CCC2C1=O)NCC(=O)Nc1ccc(F)c(F)c1F (stereo not given) | . | -4%[46 µM] | 1% | -5% | -5%
CCOC(=O)CSc1nc2c(sc(=S)n2-c2ccc(OCC)cc2)c(=O)[nH]1 | . | . | 0% | ? | 6%
